Experimental data: PubChem BioAssay (NCI)
This is part of a sample that, as a whole, favours compounds with a hit. Of some 83,000 tested, about 20% had one in any assay.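 Interpretation: 100, growth as untreated; towards 0, rising growth inhibition; 0, no net growth; 0 to -100, cell death. Compounds scoring below 10 were considered active.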 A number with no mark means an inactive call. Activity calls are given as the source filed them.

Tested on: SK-MEL-28 melanoma
Assay: NCI-60 one-dose screen, 48 h (100 = growth as untreated, 0 = no growth, -100 = all killed)
Conditions: 10 µM unless noted
Method: Growth inhibition of the SK-MEL-28 human tumor cell line is measured as a screen for anti-cancer activity. Cells are grown in 96 well plates and exposed to the test compound for 48 hours. Compounds are tested at a single concentration, which is 10^-5 M for most compounds. The reported endpoint is percent growth (GI% or GIPRCNT), where numbers from 0 - 100% represent growth inhibition, and numbers from -100% - 0 represent cell death. For example, a value of 40 represents 60% growth inhibition. A value of 0 means no net growth occurred over the course of the experiment. A value of -40 indicates 40% of cells at the beginning of the experiment died by the end of the experiment. A value of -100 means all cells are dead at the end of the experiment.
NCI-60 Human Tumor Cell Lines Screen was performed using the standard one-dose NCI protocol, which is described in more detail at https://dtp.cancer.gov/discovery_development/nci-60/default.htm.
Compounds with GIPRCNT values below 10 were considered active. Activity score was based on GIPRCNT using the following formula: […]
Score is 0 for GIPRCNT values of 100 or above, 50 for GIPRCNT values of 0, and 100 for GIPRCNT values of -100.

Row | SMILES | growth
1 | COc1ccc(Nc2nnc(SCc3ccccc3F)s2)cc1 | 109%
2 | COc1ccc2[nH]c(O)c(C(=Nc3ccc(N(C)C(=O)CN4CCN(C)CC4)cc3)c3ccccc3)c2c1 | 42.4%
3 | Cn1c(I)c(C#C[Si](C)(C)C)c(=O)n(C(=O)c2ccccc2)c1=O | -65.6% (active)
4 | COc1ccc(NC(=O)c2nc(-c3cc(OC)c(OC)c(OC)c3)n(-c3cccc4ccccc34)n2)cc1OC | 55.4%
5 | Cc1ccc(C(=O)C2=C(O)C(=O)N(Cc3cccnc3)C2c2ccccc2F)o1 (stereo not given) | 115%
6 | COc1cc(C2NC(=O)c3ccccc3N2)ccc1OCCCCCOc1c(OC)cc(C2=NOC(c3cc(OC)c(OC)c(OC)c3)C2)cc1OC (stereo not given) | 69.4%
7 | Cc1ccc2nc(C)c(-c3nnc(SCc4ccc(C#N)cc4)o3)n2c1 | 100%
8 | O=C(N/N=C/C=C/c1ccc([N+](=O)[O-])o1)c1cc2ccccc2cc1O | -66.5% (active)
9 | COC1=CC(=O)C[C@@H](C)[C@]12Oc1c(Cl)c(OC)cc(OC)c1C2=O | 85.7%
10 | COC(=O)CCC1=C(C)C2=NC1=CC1=NC(=CC3=NC(=Cc4[nH]c(/c(=C(/C)O)c4C)=C2)C(C(C)=O)=C3C)C(C)=C1CCC(=O)OC | 115%
11 | CNc1ccc(NC)c2c1C(=O)c1ccccc1C2=O | 102%
12 | Cc1occc1-c1n[nH]c(=S)n1N1C(=O)CSC1=S | 106%
13 | COc1ccc(NC(=O)CSc2nnc(-c3cc(-c4ccccc4)nc4ccccc34)n2-c2ccccc2)cc1 | 95.7%
14 | COc1cc(-c2nn(-c3ccccc3)cc2-c2ccnc(NCCNS(=O)(=O)c3ccc(Cl)cc3)n2)ccc1Cl | 49.2%
15 | O=c1[nH][n+](-c2ccc(Cl)cc2)no1 | 77.3%
16 | COc1ccc(-c2nc(SCC(=O)Nc3nc(-c4ccccc4)cs3)[nH]c(=O)c2C#N)cc1 | 104%
17 | N#CC1=C(/N=C/c2ccccc2)Oc2c(ccc3ccccc23)C1c1ccccc1 (stereo not given) | 41.5%
18 | O=C(COc1ccc(/C=C2\Oc3ccccc3C2=O)cc1)Nc1nc2ccccc2s1 | 137%
19 | CC/C=C\C[C@H](O)C/C=C1/C(=O)C=C[C@@H]1C/C=C\CCCCO | 16.7%
20 | c1csc(-c2c3ccc(=[N+]4CCCCC4)cc-3oc3cc(N4CCCCC4)ccc23)c1 | -66.4% (active)

Row | SMILES | growth
21 | Nc1n[nH]c(-c2cc(Cl)ccc2O)c1-c1ccccc1 | 122%
22 | CCN(CC)S(=O)(=O)c1cccc(-c2ccc3c(NC(=O)C4CC4)n[nH]c3c2)c1 | 29.2% [6.25 µM]
23 | c1cc2ccc3cc2cc1CNCCOCCNCc1ccc2ccc(cc2c1)CNCCOCCNC3 | -8.69% (active)
24 | CC/C=C\C/C=C\C[C@H](O)C/C=C1/C(=O)C=C[C@@H]1C/C=C\CCCC(=O)O | 17.5%
25 | NNC(=O)c1nc(N)n(-c2ccc(S(N)(=O)=O)cc2)n1 | 108%
26 | Cc1ccc(NS(=O)(=O)c2ccc3c(c2)C(=O)CC(c2ccc(C(=O)C(C)C)cc2)N3)cc1C (stereo not given) | 77%
27 | COc1cc(C(=O)/C=C/c2c(-c3ccc(F)cc3)nc3sc(C)cn23)cc(OC)c1OC | 12.4%
28 | N#CC1=C(c2ccc(Br)cc2)NC(SCC(=O)c2ccc(Br)cc2)NC1=O (stereo not given) | 111%
29 | Cc1ccc(/C=C/c2c(C(=O)/C=C/c3ccc(Cl)cc3)c(C)nc3ccccc23)cc1 | -55% (active)
30 | CCN(CC)CCCNc1ccc(Nc2ccc(OC)cc2)cc1 | 101%
31 | N#C/C(=C/C=C/c1cccc(Cl)c1)S(=O)c1ccccc1 (stereo not given) | -61.1% (active)
32 | Cc1c(C(=O)OC(=NC2CCCCC2)NC2CCCCC2)sc2c1c(=O)nc1c(C#N)n[nH]n12 | 100%
33 | CCOc1c(C#N)nnc2c(C#N)c(NC(=O)c3ccccc3)nn12 | 104%
34 | CCSC1=NC2C(N(CC)C(=O)N2CC)N1/N=C/C=C/c1ccccc1[N+](=O)[O-] (stereo not given) | 54.5%
35 | O=C(Nc1cccc2c(O)c(N=Nc3ccc(S(=O)(=O)Nc4nccs4)cc3)cc(N=Nc3ccc(S(=O)(=O)Nc4nccs4)cc3)c12)C(Cl)Cl | 82.9%
36 | CNS(=O)(=O)c1n[nH]nc1-c1cc(C(C)(C)C)c(O)c(C(C)(C)C)c1 | 105%
37 | CN1C(=O)N(C)C2C1NN=c1s/c(=C\c3ccccc3)c(=O)n12 (stereo not given) | 63.2%
38 | CCC1(C2CCCC2)NC(=O)NC1=O (stereo not given) | 98.4%
39 | NC(=O)c1ccc[n+]([C@@H]2O[C@H](COP(=O)([O-])OP(=O)(O)OC[C@H]3O[C@@H](n4cnc5c(N)ncnc54)[C@H](O)[C@@H]3O)[C@@H](O)[C@H]2O)c1 | 103%
40 | COc1ccc(NC(=O)CSc2nc(C)c(C(C)=O)n2-c2ccc([N+](=O)[O-])cc2)cc1 | 89.8%
